Laboratory results as given in the supplement of paper PMC6555819.

tested on: PPARg homodimer (NR concentration 180 nM); test: PBM binding z-score (relative to random genomic background probes); higher = stronger binding; sequences stand for … in GC…GCGATTGACAGCGTAGAATGAAGG
Procedure, shortened: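 Ligand-free nuclear receptor dimers were bound for 1 h to custom Agilent 4×180K protein-binding microarrays. Detection used antibodies against each partner (one per run). Binding z-scores rest on regression-normalized fluorescence, with random background probes as the reference.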

| Sequence | PBM binding z-score |
| --- | --- |
| CCGAGTAGGTTACGAGGGGGCATTCAATGCGAAT | 2.11 |
| CCGAGTAGGTTACGAGGGGGCATTTAGTGCGAAT | 1.41 |
| TCGAGTAGGTTACGGGGGGATTCAGGGATGAAGA | 3.89 |
| CTGAGTAGGTTACGAGGGGGCATTCAGTGCGAAT | 1.78 |
| CTATGTAGGTTAAGGGGGTCATACAGTTTGAAAG | 3.8 |
| CTATGTAGGTTAAGGGGGTCTTTCAGTTTGAAAG | 2.14 |
| CCGAGTAGGTTACGAGGGGGCAATCAGTGCGAAT | 2.06 |
| CCGAGTAGGTTACCAGGGGGCATTCAGTGCGAAT | 1.99 |
| TCGAGTCGGTTACGGGGGCATTCAGGGATGAAGA | 1.02 |
| TCGAGTAGGTTACGGGGACATTCAGGGATGAAGA | 1.95 |
| CTATGTAGGTTAAGGGGGTCATTCCGTTTGAAAG | 3.57 |
| CTATGTAGGTTGAGGGGGTCATTCAGTTTGAAAG | 3.25 |
| CCGAGTGGGTTACGAGGGGGCATTCAGTGCGAAT | 1.4 |
| CCGAGTAGGTTATGAGGGGGCATTCAGTGCGAAT | 1.86 |
| CCGAGTAGGTAACGAGGGGGCATTCAGTGCGAAT | 0.975 |
| CCGGGTAGGTTACGAGGGGGCATTCAGTGCGAAT | 1.56 |
| CCGAGTAGCTTACGAGGGGGCATTCAGTGCGAAT | 0.745 |
| CTATGAAGGTTAAGGGGGTCATTCAGTTTGAAAG | 4.25 |
| CCGAGTAGGTTACGAGGAGGCATTCAGTGCGAAT | -0.438 |
| CTCTGTAGGTTAAGGGGGTCATTCAGTTTGAAAG | 3.78 |

| Sequence | PBM binding z-score |
| --- | --- |
| CTATGGAGGTTAAGGGGGTCATTCAGTTTGAAAG | 4.29 |
| TCGAGTAGGTTACGGGGGCATTCACGGATGAAGA | 2.12 |
| CTATGTAGGTTAAGGGGGTCATTCAGTTTGAAAG | 3.66 |
| CCGAGTAGGTTACGAGGGGGCCTTCAGTGCGAAT | 1.59 |
| CCGAGTAGGTTACGAGGGGGCATTCACTGCGAAT | 1.02 |
| CCGAGTAGGTTACGAGGGGGCATTCATTGCGAAT | 1.17 |
| CTATATAGGTTAAGGGGGTCATTCAGTTTGAAAG | 4.56 |
| CAGAGTAGGTTACGAGGGGGCATTCAGTGCGAAT | 1.94 |
| CTATGTAGGTTAAGGGGTTCATTCAGTTTGAAAG | 1.79 |
| CCGAGTAGGTTACGAGGCGGCATTCAGTGCGAAT | 0.605 |
| CTAAGTAGGTTAAGGGGGTCATTCAGTTTGAAAG | 3.59 |
| TCGAGTAGGCTACGGGGGCATTCAGGGATGAAGA | 0.299 |
| CCATGTAGGTTAAGGGGGTCATTCAGTTTGAAAG | 4.47 |
| CTATGTAGGTTAAGGGTGTCATTCAGTTTGAAAG | 1.32 |
| CTATGTAGGCTAAGGGGGTCATTCAGTTTGAAAG | 1.72 |
| CCGAGTAGGTTACGAGGGGGCTTTCAGTGCGAAT | 0.789 |
| CTATGTAGGTTAAGGGGGTCATTCGGTTTGAAAG | 4.23 |
| CTATGTTGGTTAAGGGGGTCATTCAGTTTGAAAG | 4.17 |
| CCGAGTAGGTTACGAGGGGGCATCCAGTGCGAAT | 1.63 |
